Laboratory results reported in the supplement of paper PMC12067926.

Assays:
Test in all cases: relative growth (AUC of 72 h growth curve relative to DMSO control, dAUC) (ratio); higher = more growth (less inhibition), active = hit call of the paper
Conditions in all cases: 20 µM;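 active = growth AUC significantly below the DMSO wells by Dunnett test; inactive = the rest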
[1] = system: Aeromonas 1 (Aeromonas sp. AE235)
Method in brief: (§1)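 Cultures grown to carrying capacity in Luria–Bertani medium, drawn from Icelandic stream sediment and Silwood Park soil isolates and whole sediment communities, were diluted 1:100 into 96-well plates with each chemical at 20 µM (1% DMSO) and read at A600 hourly for 72 h. The spline-integrated area under the growth curve, divided by the mean of the DMSO controls, is reported as relative growth (dAUC). Values are means of three biological replicates.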

[2] = system: Aeromonas 2 (Aeromonas sobria)
Method in brief: as §1

[3] = system: Aeromonas 3 (Aeromonas popoffii)
Method in brief: as §1

[4] = system: Argrobacterium 1 (Agrobacterium sp.)
Method in brief: as §1

[5] = system: Arthrobacter 1 (Arthrobacter humicola)
Method in brief: as §1

[6] = system: Arthrobacter 2 (Arthrobacter humicola)
Method in brief: as §1

[7] = system: Arthrobacter 3 (Arthrobacter sp.)
Method in brief: as §1

Community 10 = system: Community 10
Method in brief: as §1

Community 4 = system: Community 4
Method in brief: as §1

Community 6 = system: Community 6
Method in brief: as §1

Community 7 = system: Community 7
Method in brief: as §1

Community 8 = system: Community 8
Method in brief: as §1

Community 9 = system: Community 9
Method in brief: as §1

[8] = system: Flavobacterium 1 (Flavobacterium glaciei)
Method in brief: as §1

[9] = system: Flavobacterium 2 (Flavobacterium succinicans)
Method in brief: as §1

[10] = system: Hymenobacter 1 (Hymenobacter glaciei)
Method in brief: as §1

[11] = system: Microbacterium 1 (Microbacterium arborescens)
Method in brief: as §1

[12] = system: Neobacillus 1 (Neobacillus soli)
Method in brief: as §1

[13] = system: Oryzobacter 1 (Oryzobacter terrae)
Method in brief: as §1

[14] = system: Paenibacillus 1 (Paenibacillus castaneae)
Method in brief: as §1

SMILES | relative growth [1] | relative growth [2] | relative growth [3] | relative growth [4] | relative growth [5] | relative growth [6] | relative growth [7] | relative growth (Community 10) | relative growth (Community 4) | relative growth (Community 6) | relative growth (Community 7) | relative growth (Community 8) | relative growth (Community 9) | relative growth [8] | relative growth [9] | relative growth [10] | relative growth [11] | relative growth [12] | relative growth [13] | relative growth [14]
O=[N+]([O-])c1cc(C(F)(F)F)c(Cl)c([N+](=O)[O-])c1Nc1ncc(C(F)(F)F)cc1Cl | 1.04 (inactive) | 0.00203 (active) | 0.00448 (active) | 0.0123 (active) | 0.035 (active) | 0.0116 (active) | 0.0138 (active) | 0.534 (active) | 0.614 (active) | 0.498 (active) | 0.794 (inactive) | 0.921 (inactive) | 0.34 (active) | 0.0154 (active) | 0.00437 (active) | 0.0968 (active) | 0.928 (inactive) | 0.169 (active) | 0.00855 (active) | 0.00404 (active)
CC(COc1ccc(Oc2ccccc2)cc1)Oc1ccccn1 (centres undefined) | 1.04 (inactive) | 0.997 (inactive) | 1.08 (inactive) | 1.09 (inactive) | 1.11 (inactive) | 0.937 (inactive) | 0.925 (inactive) | 1.01 (inactive) | 1.08 (inactive) | 1.07 (inactive) | 1.05 (inactive) | 1.06 (inactive) | 1.04 (inactive) | 0.975 (inactive) | 1.02 (inactive) | 1.07 (inactive) | 1.05 (inactive) | 1.09 (inactive) | 1.11 (inactive) | 1.05 (inactive)
CC[C@H](C)C1O[C@]2(C=C[C@@H]1C)C[C@@H]1C[C@@H](C/C=C(\C)[C@@H](O[C@H]3C[C@H](OC)[C@@H](O[C@H]4C[C@H](OC)[C@H](NC)[C@H](C)O4)[C@H](C)O3)[C@@H](C)/C=C/C=C3\CO[C@@H]4[C@H](O)C(C)=C[C@@H](C(=O)O1)[C@]34O)O2 (some centres undefined) | 1.08 (inactive) | 0.923 (inactive) | 0.979 (inactive) | 1.11 (inactive) | 0.108 (active) | 0.00328 (active) | 0.324 (active) | 0.9 (inactive) | 0.787 (inactive) | 0.509 (active) | 0.976 (inactive) | 0.952 (inactive) | 0.404 (active) | 0.0154 (active) | 0.832 (inactive) | 0.356 (active) | 1.04 (inactive) | 0.894 (inactive) | 0.00218 (active) | 0.0061 (active)
CCCSP(=O)(OCC)Oc1ccc(Br)cc1Cl (centres undefined) | 1.02 (inactive) | 1.02 (inactive) | 0.994 (inactive) | 1.12 (inactive) | 0.894 (inactive) | 0.745 (inactive) | 0.973 (inactive) | 0.705 (inactive) | 0.833 (inactive) | 0.83 (inactive) | 1.01 (inactive) | 0.96 (inactive) | 0.866 (inactive) | 1.01 (inactive) | 0.919 (inactive) | 0.98 (inactive) | 1.01 (inactive) | 0.965 (inactive) | 1.27 | 0.925 (inactive)
Cc1cc(C2CC2)nc(Nc2ccccc2)n1 | 1.01 (inactive) | 0.948 (inactive) | 1.05 (inactive) | 0.93 (inactive) | 0.989 (inactive) | 0.898 (inactive) | 0.542 (active) | 0.995 (inactive) | 0.978 (inactive) | 1 (inactive) | 0.89 (inactive) | 1.05 (inactive) | 0.939 (inactive) | 0.951 (inactive) | 0.86 (inactive) | 1.1 (inactive) | 1.05 (inactive) | 0.946 (inactive) | 1.04 (inactive) | 0.619 (active)
CS(=O)(=O)c1cc(C(F)(F)F)ccc1C(=O)c1cnoc1C1CC1 | 1.02 (inactive) | 1.01 (inactive) | 1.04 (inactive) | 1.01 (inactive) | 1.1 (inactive) | 1.08 (inactive) | 1.04 (inactive) | 1.13 (inactive) | 1.14 (inactive) | 1.13 (inactive) | 0.983 (inactive) | 1.02 (inactive) | 1.09 (inactive) | 1.01 (inactive) | 1.07 (inactive) | 1.04 (inactive) | 1.02 (inactive) | 1.06 (inactive) | 0.94 (inactive) | 1.13 (inactive)
CC1(C)[C@H](/C=C(\Cl)C(F)(F)F)[C@@H]1C(=O)OC(C#N)c1cccc(Oc2ccccc2)c1 (some centres undefined) | 0.951 (inactive) | 0.993 (inactive) | 1.04 (inactive) | 1.07 (inactive) | 1.28 (inactive) | 0.838 (inactive) | 0.955 (inactive) | 0.816 (inactive) | 0.998 (inactive) | 1.03 (inactive) | 1.19 (inactive) | 1.09 (inactive) | 0.956 (inactive) | 0.836 (inactive) | 0.995 (inactive) | 1.06 (inactive) | 0.995 (inactive) | 0.958 (inactive) | 1.11 (inactive) | 0.889 (inactive)
COc1ccc(C(=CC(=O)N2CCOCC2)c2ccc(Cl)cc2)cc1OC (mixture of isomers) | 0.973 (inactive) | 0.993 (inactive) | 0.998 (inactive) | 1.03 (inactive) | 1.06 (inactive) | 0.983 (inactive) | 0.973 (inactive) | 0.919 (inactive) | 1.07 (inactive) | 0.974 (inactive) | 0.947 (inactive) | 0.986 (inactive) | 1.03 (inactive) | 1.07 (inactive) | 0.979 (inactive) | 1.05 (inactive) | 1.03 (inactive) | 1.02 (inactive) | 1.12 (inactive) | 0.961 (inactive)
C#CCOc1ccc(CCNC(=O)C(OCC#C)c2ccc(Cl)cc2)cc1OC (centres undefined) | 0.978 (inactive) | 0.985 (inactive) | 1 (inactive) | 1.05 (inactive) | 1.04 (inactive) | 0.935 (inactive) | 0.953 (inactive) | 0.982 (inactive) | 0.951 (inactive) | 1.02 (inactive) | 1 (inactive) | 1.05 (inactive) | 0.995 (inactive) | 0.963 (inactive) | 0.928 (inactive) | 1.04 (inactive) | 1.02 (inactive) | 0.98 (inactive) | 1.02 (inactive) | 0.851 (inactive)
Cc1c(COC(=O)[C@@H]2[C@H](/C=C(\Cl)C(F)(F)F)C2(C)C)cccc1-c1ccccc1 (racemic) | 0.988 (inactive) | 0.992 (inactive) | 1.05 (inactive) | 1.06 (inactive) | 1.17 (inactive) | 0.833 (inactive) | 0.786 (inactive) | 0.993 (inactive) | 0.998 (inactive) | 1.05 (inactive) | 1.06 (inactive) | 1.1 (inactive) | 0.947 (inactive) | 0.869 (inactive) | 1 (inactive) | 1.06 (inactive) | 1.05 (inactive) | 0.943 (inactive) | 1.07 (inactive) | 0.975 (inactive)
CCOc1cc(Oc2ccc(C(F)(F)F)cc2Cl)ccc1[N+](=O)[O-] | 0.962 (inactive) | 0.975 (inactive) | 0.966 (inactive) | 1.01 (inactive) | 1.02 (inactive) | 0.848 (inactive) | 1.01 (inactive) | 0.824 (inactive) | 0.905 (inactive) | 0.907 (inactive) | 0.968 (inactive) | 1.04 (inactive) | 0.975 (inactive) | 1.05 (inactive) | 0.971 (inactive) | 1.03 (inactive) | 1.07 (inactive) | 1.01 (inactive) | 1.03 (inactive) | 0.735 (active)
CCC(C)(C)C(=O)OC1=C(c2ccc(Cl)cc2Cl)C(=O)OC12CCCCC2 | 0.99 (inactive) | 0.957 (inactive) | 1 (inactive) | 1.01 (inactive) | 0.721 (inactive) | 0.892 (inactive) | 0.892 (inactive) | 0.839 (inactive) | 1.03 (inactive) | 1.08 (inactive) | 1.13 (inactive) | 0.972 (inactive) | 1.05 (inactive) | 0.794 (inactive) | 1.02 (inactive) | 1.01 (inactive) | 0.978 (inactive) | 1 (inactive) | 1.03 (inactive) | 0.964 (inactive)
COCc1cnc(C2=NC(C)(C(C)C)C(=O)N2)c(C(=O)O)c1 (centres undefined) | 0.932 (inactive) | 0.973 (inactive) | 1 (inactive) | 1 (inactive) | 0.954 (inactive) | 1.01 (inactive) | 0.931 (inactive) | 0.96 (inactive) | 0.84 (inactive) | 0.937 (inactive) | 1.14 (inactive) | 0.983 (inactive) | 0.959 (inactive) | 0.978 (inactive) | 1 (inactive) | 1.02 (inactive) | 1.02 (inactive) | 0.961 (inactive) | 1.05 (inactive) | 0.966 (inactive)
Oc1ccc(Cl)cc1Cc1cc(Cl)ccc1O | 0.522 (active) | 0.00195 (active) | 0.275 (active) | 0.959 (inactive) | 0.00578 (active) | 0.00499 (active) | 0.011 (active) | 0.642 (inactive) | 0.664 (inactive) | 0.496 (active) | 0.862 (inactive) | 0.654 (active) | 0.327 (active) | 0.0108 (active) | 0.00242 (active) | 0.0173 (active) | 0.869 (inactive) | 0.731 (active) | 0.00429 (active) | 0.00339 (active)
CNC(=O)Oc1cccc2ccccc12 | 0.941 (inactive) | 0.918 (inactive) | 0.921 (inactive) | 1.09 (inactive) | 0.924 (inactive) | 1.07 (inactive) | 1.14 (inactive) |  | 0.976 (inactive) | 1.01 (inactive) | 0.845 (inactive) | 1.06 (inactive) | 0.967 (inactive) | 1.09 (inactive) | 1.01 (inactive) | 1.03 (inactive) | 1.02 (inactive) | 1.04 (inactive) | 0.972 (inactive) | 1 (inactive)
CC1=NNC(=O)N(/N=C/c2cccnc2)C1 | 1.04 (inactive) | 1.04 (inactive) | 1.04 (inactive) | 0.954 (inactive) | 1.13 (inactive) | 1.13 (inactive) | 1.05 (inactive) | 0.983 (inactive) | 1.1 (inactive) | 1.14 (inactive) | 0.897 (inactive) | 0.918 (inactive) | 1.2 (inactive) | 1.04 (inactive) | 1.05 (inactive) | 1.12 (inactive) | 1 (inactive) | 1.16 (inactive) | 1.01 (inactive) | 1.06 (inactive)
